Bioassay records as filed in PubChem BioAssay.
Cycloheximide cs – Cycloheximide Counterscreen for Small Molecule Inhibitors of Shiga Toxin. max response, %. hit rate 12% among 300,000. cell reporter, cycloheximide protein synthesis inhibition counterscreen. AID 2314, 2010; in the data active = max response mostly above about 13%, no sharp cut-off; inactive = mostly below about 14%; also: read at 38.3 µM for the half of the compounds with a filed dose; 0% is about no effect
Pf growth 96h – Primary qHTS for delayed death inhibitors of the malarial parasite plastid, 96 hour incubation | P. falciparum luciferase reporter growth, 96 h | Potency, µM (titrated, usually from 28.7 µM), for the others: at the highest dose activity change, negative = inhibition, hits mostly inhibitors | hit rate 6.9% among 320,000; also: potency is read from the fitted curve at half-maximal effect; % is scaled to controls: 0 for no effect and ±100 for the full control effect
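96 h incubation, 37 C, 5% CO2, of luciferase-reporter P. falciparum-infected RBCs (2% hematocrit, 0.05% parasitemia final) with test compounds; endpoint luminescence.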
FBPA Giardia inh – qHTS Assay for Inhibitors of Fructose-1,6-bisphosphate Aldolase from Giardia Lamblia; A8B2U2; purified Giardia FBPA; Potency, µM (series often up to 59.6 µM), inactives show at the highest dose activity, negative = inhibition, actives largely listed as inhibitors; hit rate 0.71% among 290,000; AID 2451, 2010; also: potency is read from the fitted curve at half-maximal effect; % is scaled to controls: 0 for no effect and ±100 for the full control effect; nearly all actives have a fitted effect of over 55% in size
Target sequence (A8B2U2 whole entry, looked up): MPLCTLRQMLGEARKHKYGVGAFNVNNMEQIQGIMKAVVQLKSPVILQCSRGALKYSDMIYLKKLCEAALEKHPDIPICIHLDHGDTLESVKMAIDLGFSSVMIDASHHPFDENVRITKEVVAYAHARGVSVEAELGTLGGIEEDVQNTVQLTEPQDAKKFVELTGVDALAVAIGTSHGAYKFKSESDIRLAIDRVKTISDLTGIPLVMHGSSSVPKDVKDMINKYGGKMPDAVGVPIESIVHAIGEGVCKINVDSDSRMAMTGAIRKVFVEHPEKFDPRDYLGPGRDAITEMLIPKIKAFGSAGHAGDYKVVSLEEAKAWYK
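Giardia FBPA (40 nM reagent) was preincubated 10 min at RT with compound (up to 57.5 uM final), then substrate plus GAPDH/TPI/NAD/arsenate coupling system with diaphorase/resazurin was added; resorufin fluorescence (525/598 nm) was read after 20 min.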
Shiga toxin inh – A qHTS for Small Molecule Inhibitors of Shiga Toxin; Vero cells, Shiga toxin protein synthesis inhibition reporter; inhibition, % at 38.7 µM; hit rate 9.2% among 290,000; AID 2315, 2010; in the data active = inhibition mostly above about 28%, no sharp cut-off; inactive = mostly below about 43%; also: 0% is about no effect
Pf growth 48h – Primary qHTS for delayed death inhibitors of the malarial parasite plastid, 48 hour incubation. P. falciparum luciferase growth in erythrocytes, 48 h. Potency, µM (highest dose often 28.7 µM), without a hit: at the top dose activity change, negative = inhibition, usual class: inhibitors. hit rate 5.9% among 310,000. AID 504832, 2011; also: potency is read from the fitted curve at half-maximal effect; % is scaled to controls: 0 for no effect and ±100 for the full control effect
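Luciferase-expressing parasites in RBCs, 2% Hct / 0.1% parasitemia final; RPMI 1640 + 0.5% Albumax; 37 C, 5% CO2, one generation; luminescence read-out, lower signal = inhibition.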
NS1 inh – qHTS Assay for Inhibitors of Influenza NS1 Protein Function; Potency, µM (top dose mostly 46.1 µM), for the others: at the highest dose activity, positive = more growth; hit rate 0.4% among 270,000; calls by dose curve; also: potency is read from the fitted curve at half-maximal effect; actives are rising curves; nearly all actives have a fitted effect of over 50% in size
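Read-out: OD600 growth recovery of NS1-expressing budding yeast. Cells grown overnight at 30C in -URA glucose medium, washed, resuspended and diluted 1:100 in 2% galactose assay medium, pH 6.0. Same strain lacking NS1 served as positive control.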
The depositor's hits bear a star; [ ] = another dose, or the depositor's remark. The list is not random: actives were taken first. Their share in the collection is about 21%. Unless noted, calls follow the shape of the dose curve; as a rule, active = well fitted curve in the direction sought with a large enough effect; inconclusive = small, poorly fitted or top-dose-only effect, or another doubt; inactive = no such curve, though single readings can be large; an effect the other way counts as inactive or inconclusive.

Results for Cn1ccnc1C(OC(=O)c1ccc(Cl)cc1)C(F)(F)F (stereo unspecified) ?
Cycloheximide cs: 4.3; Pf growth 96h: -2.7%; FBPA Giardia inh: -23.5%; Shiga toxin inh: -9.5; Pf growth 48h: 1.3%; NS1 inh: 1.2%

How did Cc1nc2scc(C)n2c(=O)c1S(=O)(=O)N1CCN(c2ccc([N+](=O)[O-])cc2)CC1 do in these assays?
Cycloheximide cs: -5.4; Pf growth 96h: inconclusive; FBPA Giardia inh: 4.8%; Shiga toxin inh: 6.3; Pf growth 48h: 8.7%; NS1 inh: 3.6%

What do the screens show for `COCCNC(=O)/C(C#N)=C/C=C/c1ccccc1`?
Cycloheximide cs: 17.3*; Pf growth 96h: inconclusive; FBPA Giardia inh: 0.7%; Shiga toxin inh: 43.5; Pf growth 48h: 13.1µM*

What do the screens show for `CC1CCN(C(=O)COC(=O)C23CC4CC(CC(O)(C4)C2)C3)CC1`?
Pf growth 96h: 82.1%; Pf growth 48h: 32.1%

Results for O=C(Nc1ccc2c(c1)C(=O)OC2)c1ccc(Cl)cc1 ?
Cycloheximide cs: 18.2*; Pf growth 96h: 30.3%; FBPA Giardia inh: -6.6%; Shiga toxin inh: 40.1; Pf growth 48h: 22.9%; NS1 inh: 11.5%

How did Cc1[nH]nc2nc(SCC(=O)NCC3CCCO3)n(-c3ccc(Br)cc3)c(=N)c12 (stereo unspecified) do in these assays?
Cycloheximide cs: -2.0; Pf growth 96h: 40.3%; FBPA Giardia inh: 5.1%; Shiga toxin inh: -0.7; Pf growth 48h: 10.4µM*; NS1 inh: 2.5%

How did S=C(NC1CCCCC1)c1ccc2c(c1)OCO2 do in these assays?
Cycloheximide cs: 21.6*; Pf growth 96h: 67.6%; FBPA Giardia inh: 2.9%; Shiga toxin inh: 66.0*; Pf growth 48h: 26.5%; NS1 inh: 0.4%

What do the screens show for `CN(C)S(=O)(=O)c1ccc(C(=O)Nc2ccc(S(=O)(=O)NC3=NCCCCC3)cc2)cc1`?
Cycloheximide cs: 3.3; Pf growth 96h: inconclusive; FBPA Giardia inh: -0.3%; Shiga toxin inh: 0.6; NS1 inh: inconclusive

What do the screens show for `Cc1cc(C)cc(C(=O)NC(=S)Nc2ccc3c(c2)OCCO3)c1`?
Cycloheximide cs: 31.5*; Pf growth 96h: 0.928µM*; FBPA Giardia inh: -7.6%; Shiga toxin inh: 73.7*; Pf growth 48h: 145.4%; NS1 inh: 0.1%

How did Cc1nn2c(N3CCOCC3)cc(C(C)C)nc2c1-c1ccccc1 do in these assays?
Cycloheximide cs: -1.2; Pf growth 96h: -10.3%; FBPA Giardia inh: 0.1%; Shiga toxin inh: -8.4; Pf growth 48h: -9.7%; NS1 inh: -3.5%

What do the screens show for `Cc1ccnc(NS(=O)(=O)c2ccc(NC(=O)c3ccc([N+](=O)[O-])s3)cc2)n1`?
Cycloheximide cs: -2.2; Pf growth 96h: 11.7µM*; FBPA Giardia inh: 6.8%; Shiga toxin inh: 7.4; Pf growth 48h: 4.15µM*; NS1 inh: -7.4%

Results for Cc1cnc(C(=O)Nc2ccc(C(=O)N3CCCCC3)cc2)cn1 ?
Cycloheximide cs: 6.4; Pf growth 96h: 155.2%; FBPA Giardia inh: 0.0%; Shiga toxin inh: 12.1; Pf growth 48h: 8.2%; NS1 inh: inconclusive

Results for COC(=O)c1ccc(C(NC(=O)OCc2ccccc2)/C(=C/[C@@H](C)C(=O)NCCF)c2cccnc2)cc1 (stereo partly specified) ?
FBPA Giardia inh: 4.3%

How did Clc1ccc(-n2nnnc2-c2cnc(-c3ccncc3)nc2-c2cccs2)cc1 do in these assays?
Cycloheximide cs: -4.5; Pf growth 96h: inconclusive; FBPA Giardia inh: -17.1%; Shiga toxin inh: 12.9; Pf growth 48h: 4.65µM*; NS1 inh: -5.4%

How did Cc1ccccc1CC(=O)Nc1cc(C(C)(C)C)on1 do in these assays?
Cycloheximide cs: 9.7*; Pf growth 96h: inconclusive; FBPA Giardia inh: 6.9%; Shiga toxin inh: 11.9; Pf growth 48h: 19.4%; NS1 inh: -4.0%

How did COC(=O)[C@@]1(Cc2ccc(F)cc2)[C@H]2c3cc(C(=O)N(C)C)n(CCO)c3C[C@H]2CN1C(=O)c1ccccc1 do in these assays?
FBPA Giardia inh: 2.8%

What do the screens show for `COC(=O)C/C=C1\c2ccccc2C(OC)C1C` (stereo unspecified)?
FBPA Giardia inh: -0.9%[12.9 µM]

How did CC(C)CCNC(=O)C1CCN(S(=O)(=O)c2ccc(-n3cnnn3)cc2)CC1 do in these assays?
Cycloheximide cs: 1.4; Pf growth 96h: 27.1%; FBPA Giardia inh: 7.6%; Shiga toxin inh: 19.6; Pf growth 48h: -7.7%; NS1 inh: 4.4%

What do the screens show for `CC(C)N(C(=O)Cn1c(-c2ccccc2Cl)nc2ccccc21)c1ccccc1`?
Cycloheximide cs: 8.7; Pf growth 96h: inconclusive; FBPA Giardia inh: -10.0%; Shiga toxin inh: -6.2; Pf growth 48h: inconclusive; NS1 inh: -16.9%

Results for CC(=O)N1CCOc2ccc(S(=O)(=O)N3CC(C)CC(C)C3)cc21 (stereo unspecified) ?
Cycloheximide cs: 2.5; Pf growth 96h: 9.28µM*; FBPA Giardia inh: 28.6%; Shiga toxin inh: 22.7; Pf growth 48h: -21.2%; NS1 inh: -2.9%

Results for CCN(CC)P(=O)(Nc1ccc([N+](=O)[O-])cc1)c1c(C)nn(CCC#N)c1NC(=O)c1ccc(Cl)cc1Cl (stereo unspecified) ?
Cycloheximide cs: 2.3; Pf growth 96h: 7.38µM*; FBPA Giardia inh: 6.3%; Shiga toxin inh: -4.6; Pf growth 48h: 7.38µM*; NS1 inh: -7.9%

Results for Cc1occc1C(=O)Nc1cnn(CCCC(=O)O)c1 ?
Cycloheximide cs: -3.3; Pf growth 96h: -27.0%; Shiga toxin inh: -15.4; Pf growth 48h: 9.8%; NS1 inh: -5.8%

What do the screens show for `CC(C)Cc1ccc(CC(=O)O)cc1`?
Pf growth 96h: 4.5%; Pf growth 48h: -1.8%

Results for NC(=O)Nc1sc(-c2ccc(F)cc2)cc1C(N)=O ?
Cycloheximide cs: 16.7*; FBPA Giardia inh: -6.1%; Shiga toxin inh: 4.1

What do the screens show for `O=[N+]([O-])c1ccc2ncnc(Nc3ccc4c(c3)OCCO4)c2c1`?
Cycloheximide cs: 11.8; Pf growth 96h: inconclusive; FBPA Giardia inh: -0.1%; Shiga toxin inh: -17.3; Pf growth 48h: 9.28µM*

How did CCC(=O)N1CCN(c2ccc(NC(=O)c3ccc(-c4ccccc4)cc3)cc2)CC1 do in these assays?
Cycloheximide cs: -0.4; Pf growth 96h: inconclusive; FBPA Giardia inh: 7.4%; Shiga toxin inh: -17.9; NS1 inh: 5.6%

How did Cc1ccc2nc3ccc(N4CCCCCCC4)nn3c(=O)c2c1 do in these assays?
Cycloheximide cs: 28.1*; FBPA Giardia inh: -0.2%; Shiga toxin inh: 56.3*; Pf growth 48h: 40.1%; NS1 inh: -5.6%

How did CC(NC(=O)c1ccc2c(=O)n3c(nc2c1)CCCCC3)c1ccccc1 (stereo unspecified) do in these assays?
Pf growth 96h: inconclusive; Pf growth 48h: -23.5%
